gsp antagonist: antagonists of gsp mutant (McCune-Albright syndrome); gsp-mutant cells, cAMP HTRF, 30 min; Potency, µM (titrated, usually from 76.9 µM), actives largely listed as inhibitors; 0.4% of 340,000 active; AID 624288; calls by dose curve; cell line not stated here;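 also: intracellular cAMP measured with PDE inhibitor Ro 20-1724 present during compound exposure; nearly all actives have a fitted effect of over 65% in size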
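HTRF cAMP read-out (cAMP-d2 plus anti-cAMP antibody-K in lysis buffer, 30 min RT). Before lysis, cells are exposed to compounds with […] for 30 min at 37C in DPBS containing Ca/Mg, BSA and Tween 20.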
TRPV1 agonist: agonists of human vanilloid receptor 1 (TRPV1); activation, % at 8.33 µM; Q8NER1; AID 540275; 0.19% of 320,000 active; TRPV1-expressing cells, Fluo-8 calcium influx, agonist mode; in the data active = activation above about 80%; inconclusive = between about 30% and that limit
Target sequence (Q8NER1 whole entry, looked up): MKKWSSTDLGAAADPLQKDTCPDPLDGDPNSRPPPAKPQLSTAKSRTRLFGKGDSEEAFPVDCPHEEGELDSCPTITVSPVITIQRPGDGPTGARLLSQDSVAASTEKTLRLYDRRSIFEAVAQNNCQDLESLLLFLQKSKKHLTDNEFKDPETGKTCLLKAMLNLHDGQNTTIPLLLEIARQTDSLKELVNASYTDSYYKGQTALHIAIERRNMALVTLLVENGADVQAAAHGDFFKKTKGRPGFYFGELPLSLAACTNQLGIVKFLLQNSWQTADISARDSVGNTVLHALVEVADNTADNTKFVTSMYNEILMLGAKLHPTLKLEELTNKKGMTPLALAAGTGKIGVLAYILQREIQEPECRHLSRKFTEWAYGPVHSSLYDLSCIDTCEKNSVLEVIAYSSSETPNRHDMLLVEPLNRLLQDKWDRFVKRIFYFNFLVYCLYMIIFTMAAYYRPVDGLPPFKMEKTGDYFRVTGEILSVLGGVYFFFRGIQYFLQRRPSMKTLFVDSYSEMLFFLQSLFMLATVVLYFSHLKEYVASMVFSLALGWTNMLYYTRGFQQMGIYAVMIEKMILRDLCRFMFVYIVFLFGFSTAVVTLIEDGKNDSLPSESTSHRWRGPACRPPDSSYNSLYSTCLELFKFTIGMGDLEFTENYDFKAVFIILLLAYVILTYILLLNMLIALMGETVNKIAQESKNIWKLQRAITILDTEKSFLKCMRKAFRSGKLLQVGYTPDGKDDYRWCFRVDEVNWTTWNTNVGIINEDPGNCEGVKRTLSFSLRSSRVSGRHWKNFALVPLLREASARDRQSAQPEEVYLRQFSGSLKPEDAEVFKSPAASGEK
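Cells expressing TRPV1 were dye-loaded with Fluo-8 and read kinetically: 10 s baseline, 3 min after compound (agonist portion), then 2 min after EC20 capsaicin (allosteric enhancer portion). Calcium-bound dye fluorescence at 480/520 nm.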
gsp ag: activates gsp, the McCune-Albright syndrome mutation; gsp mutant cells, cAMP HTRF, 30 min; Potency, µM (highest dose often 76.9 µM), hits mostly activators; 0.13% of 340,000 active; active = well fitted activation curve with a large enough effect; inconclusive = small, poorly fitted or top-dose-only effect, or another doubt; inactive = no such curve, though single readings can be large or run the other way; cell line not stated here;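 also: phosphodiesterase inhibitor Ro 20-1724 added with compounds to block cAMP breakdown; nearly all actives have a fitted effect of over 60% in size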
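Cells stably selected in G418 were plated at 2000/well, grown 16-24 hr, then given compounds in DMSO with the PDE inhibitor […] (300 uM solution added) for 30 min at 37C; cAMP was read by HTRF.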
TRPV1 potentiator: human TRPV1 potentiation | potentiation, % at 8.33 µM | 0.02% of 320,000 active | TRPV1-expressing cells, Fluo-8 calcium influx, capsaicin EC20 potentiation | Q8NER1; in the data active = potentiation above about 80%; inconclusive = between about 30% and that limit
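Cells expressing TRPV1 were dye-loaded with Fluo-8 and read kinetically: 10 s baseline, 3 min after compound (agonist portion), then 2 min after EC20 capsaicin (allosteric enhancer portion). Calcium-bound dye fluorescence at 480/520 nm.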
RXFP1 antag: RXFP1 (human) relaxin receptor antagonism | HEK293-RXFP1, relaxin-stimulated cAMP HTRF, 30 min; active compounds read low | 0.59% of 350,000 active | activity change, negative = inhibition, % at 57.5 µM | Q9HBX9 | AID 1259400;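 active = activity change of -60% or lower, but not beyond a set lower limit; inconclusive = change between -60% and -40%, or beyond the set limit; inactive = change above -40%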
RXFP1 ag: agonists of human relaxin receptor RXFP1; 0.3% of 370,000 active; Q9HBX9; HEK293T-RXFP1 cAMP TR-FRET, 30 min; response scale: percent of porcine relaxin response, buffer zero; Potency, µM (top dose mostly 57.5 µM), hits mostly activators; active = well fitted activation curve with a large enough effect; inconclusive = small, poorly fitted or top-dose-only effect; also: nearly all actives have a fitted effect of over 60% in size
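cAMP rise read by TR-FRET after 30 min, 37C compound exposure (up to 58 uM) in RXFP1-transfected HEK293 cells with Ro 20174 present. EC50 from Hill-equation fits, with 29 nM porcine relaxin as 100% and buffer as basal.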
A number is an active result; [ ] = another dose, or the depositor's remark. A selection: hits, their analogues and other compounds. The true share with any hit is near 1.1%.

CCCc1ccccc1OCCNS(=O)(=O)c1cc2c(cc1C)OCC(=O)N2 was read as gsp antagonist inactive, TRPV1 agonist inactive, gsp ag inactive[15.4 µM], TRPV1 potentiator inactive, RXFP1 antag -61.5 and RXFP1 ag inactive.
Screening Cc1csc2nc(COC(=O)c3ccc(Cl)c([N+](=O)[O-])c3)cc(=O)n12 returned gsp antagonist inactive, TRPV1 agonist inactive, gsp ag inactive[15.4 µM], TRPV1 potentiator inactive, RXFP1 antag inactive and RXFP1 ag inactive.
Screening Fc1ccc(CSc2ccc3nnc(-c4cccs4)n3n2)cc1 returned gsp antagonist 32µM, TRPV1 agonist inactive, gsp ag inactive, TRPV1 potentiator inactive, RXFP1 antag inactive and RXFP1 ag inactive.
Cn1c(=O)n(Cc2ccccc2Cl)c(=O)c2c1nc1n2CCN1c1ccccc1 was read as RXFP1 antag inactive and RXFP1 ag inactive.
OC1(c2ccc(F)cc2)CSC(=Nc2cccnc2)N1Cc1ccco1 (stereo not given) was read as TRPV1 agonist inactive, gsp ag inactive[15.4 µM], TRPV1 potentiator inactive, RXFP1 antag -62 and RXFP1 ag inactive.
CS(=O)(=O)n1nc(-c2ccc(Cl)cc2)nc1N was read as gsp antagonist inactive, TRPV1 agonist inactive, gsp ag inactive[15.4 µM], TRPV1 potentiator inactive, RXFP1 antag inactive and RXFP1 ag inactive.
O=[N+]([O-])c1cc(/C=N\Nc2nc(-c3ccccc3)cs2)ccc1O was read as gsp antagonist inconclusive, TRPV1 agonist inactive, gsp ag inactive, TRPV1 potentiator inactive, RXFP1 antag -65 and RXFP1 ag inactive.
`C=CCn1c(SCC(=O)Nc2cc(C)on2)nc2ccccc21` gave gsp ag inactive and RXFP1 antag inactive.
`Cc1nc(SCC(=O)N2CCN(C(=O)c3cccs3)CC2)c2c(C)c(C)sc2n1` gave gsp antagonist inactive, TRPV1 agonist inactive, gsp ag inconclusive, TRPV1 potentiator inactive, RXFP1 antag -64 and RXFP1 ag inactive.
Cc1ccc2c(Br)cc(Br)c(O)c2n1 was read as RXFP1 antag inactive.
CN(c1ccccc1)S(=O)(=O)c1cccc(NC(=O)c2ccc3ncsc3c2)c1 was read as gsp antagonist 25µM, TRPV1 agonist inconclusive, gsp ag inactive[15.4 µM], TRPV1 potentiator inactive, RXFP1 antag inactive and RXFP1 ag inactive.
Screening N#Cc1cc(C(=O)c2ccccc2O)cn(-c2nccs2)c1=O returned gsp antagonist inactive, TRPV1 agonist 87, gsp ag inactive, TRPV1 potentiator inactive, RXFP1 antag inactive and RXFP1 ag inactive.
O=C(CCS(=O)(=O)c1ccccc1)N(CCCN1CCOCC1)c1nc2c(F)cccc2s1 was read as gsp antagonist inactive, TRPV1 agonist inactive, gsp ag inactive, TRPV1 potentiator inactive, RXFP1 antag -74 and RXFP1 ag inactive.
O=C(Nc1cccnc1)c1ccc(-c2ccccc2)cc1 was read as gsp antagonist inactive, TRPV1 agonist 87, gsp ag inactive, TRPV1 potentiator inactive, RXFP1 antag inactive and RXFP1 ag inactive.
For COc1ccc(Cn2nc(-c3ccccc3)c(N3CCCCC3)cc2=O)cc1 the results were gsp antagonist inactive, TRPV1 agonist 85, gsp ag inactive[15.4 µM], TRPV1 potentiator inactive, RXFP1 antag inactive and RXFP1 ag inactive.
CC(C)(C)c1cc(-c2csc(Nc3ccccc3)[n+]2Cc2ccc(C(=O)O)cc2)cc(C(C)(C)C)c1O was read as gsp antagonist 31.6µM, TRPV1 agonist inactive, gsp ag inactive[15.4 µM], TRPV1 potentiator inactive, RXFP1 antag inactive and RXFP1 ag inactive.
CN(C)S(=O)(=O)c1cccc(NC(=O)c2ccc(COc3ccccc3)cc2)c1 was read as gsp antagonist 32µM, TRPV1 agonist inactive, gsp ag inactive, TRPV1 potentiator inactive, RXFP1 antag inactive and RXFP1 ag inactive.
For COCc1ccc(CN2CCCC(C(=O)Nc3ccccc3-c3ccc(OC)cc3)C2)o1 (stereo not given) the results were gsp antagonist inactive, TRPV1 agonist inactive, gsp ag inactive, TRPV1 potentiator inactive, RXFP1 antag inactive and RXFP1 ag inactive.
Screening CC1(C)CC(=O)C2=C(C1)c1c(ccc3ccccc13)NC2c1cc([N+](=O)[O-])cc([N+](=O)[O-])c1O (stereo not given) returned gsp antagonist 32µM, TRPV1 agonist inactive, gsp ag inactive[15.4 µM], TRPV1 potentiator inactive, RXFP1 antag -72 and RXFP1 ag inactive.
`O=S(=O)(Nc1nc2ccccc2nc1Nc1ccc2c(c1)OCO2)c1ccccc1` gave gsp antagonist inactive, TRPV1 agonist inactive, gsp ag inactive, TRPV1 potentiator inconclusive and RXFP1 ag inactive.
Cc1[nH]c(=S)[nH]c(=O)c1CCOc1ccccc1 was read as gsp antagonist inactive, TRPV1 agonist inactive, gsp ag inactive, TRPV1 potentiator inactive, RXFP1 antag -81 and RXFP1 ag inactive.
Screening Cc1c(F)cccc1NS(=O)(=O)c1cccs1 returned RXFP1 antag inactive and RXFP1 ag inactive.
`CCN(CC)CC(O)Cn1c(C)c(-c2ccccc2)c2cc([N+](=O)[O-])ccc21` (stereo not given) gave gsp antagonist inactive, TRPV1 agonist inactive, gsp ag inactive, TRPV1 potentiator inactive, RXFP1 antag -89 and RXFP1 ag inactive.
CCOc1ccccc1CNc1nc2ccccc2n1C was read as gsp antagonist inactive, TRPV1 agonist inactive, gsp ag inactive, TRPV1 potentiator 84, RXFP1 antag inactive and RXFP1 ag inactive.
Screening CC1=NN(c2ccccc2)C(=O)C1C=Nc1ccc(N(C)C)cc1 (stereo not given) returned gsp antagonist inconclusive, TRPV1 agonist inactive, gsp ag inactive[15.4 µM], TRPV1 potentiator inactive, RXFP1 antag -68.9 and RXFP1 ag inactive.
`COC(=O)c1c(NC(NC(=O)CC(C)C)C(Cl)(Cl)Cl)sc2c1CCC2` (stereo not given) gave gsp antagonist inconclusive, TRPV1 agonist inactive, gsp ag inactive, TRPV1 potentiator inactive and RXFP1 ag inactive.
CC(Oc1ccc(Cl)cc1Cl)C(=O)Nc1ccc2oc(-c3ccncc3)nc2c1 (stereo not given) was read as gsp antagonist 31.6µM, TRPV1 agonist inactive, gsp ag inactive, TRPV1 potentiator inactive, RXFP1 antag inactive and RXFP1 ag inactive.
Cc1ccc(NC(=O)NCC2CC2(Cl)Cl)cc1 (stereo not given) was read as gsp antagonist inactive, TRPV1 agonist inconclusive, gsp ag inactive, TRPV1 potentiator inactive, RXFP1 antag inactive and RXFP1 ag inactive.
COc1cc(C)ccc1OCC(=O)OCC(=O)c1[nH]c(C)c(C(C)=O)c1C was read as gsp antagonist inactive, gsp ag inactive[15.4 µM] and RXFP1 antag inactive.
Screening CCOC(=O)N1CCc2c(sc(NCc3sccc3C)c2C(=O)Nc2ccccc2OCC)C1 returned RXFP1 antag inactive and RXFP1 ag inactive.
O=C(CCCCCNc1nc(=S)[nH]c2ccccc12)N1CCN(c2ccccn2)CC1 was read as TRPV1 agonist inactive, TRPV1 potentiator inactive and RXFP1 ag inactive.
`COc1ccc2[nH]c3c(N4CCc5ccccc5C4)ncnc3c2c1` gave gsp antagonist inactive, TRPV1 agonist inconclusive, gsp ag inactive[15.4 µM], TRPV1 potentiator inactive, RXFP1 antag inconclusive and RXFP1 ag inactive.
